From the supplement of paper PMC10681739

Target: RUNX1 (UniProt Q01196)
Experiment: RUNX1 binding intensity (PBM fluorescence) in presence of ETS1, normalised to RUNX1-only experiment (arbitrary fluorescence units); higher = stronger binding
Settings: RUNX1 concentration 2 nM; ETS1 concentration 25 nM
Procedure: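 Cooperative gcPBM on 36-bp genomic probes with neighbouring ETS1 and RUNX1 sites. Recombinant human RUNX1 (2 nM) was incubated alone or with ETS1 (25 nM) and detected with anti-RUNX1 antibody plus Alexa488 secondary. Values are medians over 4 replicate spots; the RUNX1+ETS1 data were normalised to the RUNX1-only data. The probes sit in constant array flanks that are not printed.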
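Also: Full-length recombinant human ETS1 or RUNX1 bound to double-stranded 36-bp genomic probes on microarrays, detected by protein-specific primary antibody and Alexa488 secondary, spot fluorescence as median of four replicate spots.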

RUNX1, sequence (Q01196 whole entry): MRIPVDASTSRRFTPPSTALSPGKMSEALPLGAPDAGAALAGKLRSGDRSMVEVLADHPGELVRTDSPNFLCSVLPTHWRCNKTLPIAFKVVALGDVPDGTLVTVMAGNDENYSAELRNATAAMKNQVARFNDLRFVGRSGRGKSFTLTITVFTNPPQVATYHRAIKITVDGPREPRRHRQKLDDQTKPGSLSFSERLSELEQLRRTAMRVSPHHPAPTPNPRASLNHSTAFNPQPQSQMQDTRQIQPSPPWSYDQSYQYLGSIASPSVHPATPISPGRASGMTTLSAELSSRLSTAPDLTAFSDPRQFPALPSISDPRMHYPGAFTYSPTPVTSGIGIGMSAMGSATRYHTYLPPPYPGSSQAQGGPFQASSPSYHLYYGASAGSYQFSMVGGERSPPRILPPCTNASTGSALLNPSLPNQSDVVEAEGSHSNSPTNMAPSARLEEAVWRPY

Sequence	RUNX1 binding intensity
TCATTTCCTCTGGTGTTATTGTGTTGTGGTTTTAAG	3040
GTTGGGAGGCGCACATCCGGCGGTTACCCGGTGCTT	1560
AGGAAACCACAAGTTATTCCCTGCAAAGGTCTTGAT	6430
TAGCCACTAACCGGAAACGTTAAACCACAGCTCCGT	7440
CTCTCTGGGCGGAAGGAACGCGGTCACCCTGAGAAA	871
AACGGACCCGGAAGGGGCAGGTCTTGTGGGCGGGTC	904
CGAACGCCGGACGTTCTGGGCACGTGACCGCCACCC	938
CCGCTTCCGGGACGCGAATCGCTCTGCGGCTGCGTC	2080
CCTACACTTCCCAGAGAACCTAGCGGTTACGCCAAC	1560
GGGGACCGGAAAGGGAGGGGTGGGCCGCAGGCGCCG	1150
TTTCTCTTCCTGTTTCCACCCTGACCACAGCCAGCT	5140
GGCGGCTTCCGGGATCTGCCTGGCGGTTGCTTTGTC	2140
GTTTTCAAGGCAGGAAGTGGCTGTGGTGGCACGGAG	1570
TGAGTTTTGTTTCCGATTCACCACAGAAGATACTTT	2560
TGGTTCCACCGACCGGAAGGGCCACAAGGATCCCCG	1250
CCCTACCTCTCCTTCCTGCCACAAGGGAAAGTCACT	2550
CCCGCGACACAAGGCGGATGTGGTACCCTCACTTGT	1200
GGCTGCAGGAAGTGGGAAGGTGTGGCTTTGAGTCTC	1820
GGGCCCTTCCTGTGGCGCCTGCCGAGCTGTGGTTGG	1380
GCCCCGGAAGTGGCCCGGCTGTTGGCCGCAGCGGGA	1710

Sequence	RUNX1 binding intensity
GCAGAAGAGGAAATGGTTTGCCTGTGCGGTGGGGGA	999
TCTTCTTCCTCCCCCACCCCAAAAGCCACAGGTGAC	1410
CCTCCCACCTTGGCAGGAAGCGGTTTATCAGATTAA	2280
GCCGGGCACCCCGGAAGACCGCTGGGAACCGGCTTT	1080
CCCGGCCCAGGAAACTTCAGACTTCACCGCAGCTTC	1030
GAGAAACAAACAGGATGTGGTCTCTGCCCTGGAGGA	2420
ACACCTCAGGAAGTGGCAGAGACCACAACAAGTCAG	1620
CGGCGCGGCGGACGTTGCTGCGGTAGGACGTGCCCG	875
ATAGACTCAGGAAGTGATTGTGGTAAGATTCTATAT	1440
CTCACAGCAGCCCCAGGAAACCACCTCTTCCTTCAG	1030
ACTCCTCCCGCTTCCGCTGCCGCAGCCGGTCGTAAC	3470
CCATTTCCCGCCTACCGACCTGCTGCACCGCACGGA	3390
AACTAGAGCGTCATTTCCTGTGGGTACAAGTCCAGT	1370
AGGGCTGAAACAGGATGTGGTGAGTGAGGTAGGGTG	3160
ACACCCCAGGAAGTGGCAGAGACCACAACAAGTCAG	1910
CACTTCCTGCCCTCTTCCACTTTCAAAACCACATCA	9880
CCCAGCCGAGGGAGGAAGCCTGCGGTCACTGCCATC	3190
GCGCCAGTCACCGTTTCCTGTGGTTTGCTGCCCGCC	2810
GCAGGGACCGGAAGTCCATGGCTCTGCCGCAACCCT	1250
GAAATCCATCACGGATGTGGGCTTTTTGCTCTCATT	1010
